# Reference: PubChem BioAssay (Tox21)
# Inconclusive results are not listed. Where a call stands in place of a potency, no number is given. Unmarked numbers belong to inactive results. Active and inactive are the calls of the source. Unless noted, calls come from the whole dose curve; as a rule, active = well fitted curve in the direction sought with a large enough effect in the repeat runs; inconclusive = weak or mixed curves; inactive = no such curve, though single readings can be large; an effect the other way counts as inactive or inconclusive.
# What was measured:
# [1] = target: Retinoic acid receptor RXR-alpha (Homo sapiens) (UniProt P19793); experiment: qHTS assay to identify small molecule agonists of the RXR signaling pathway (AID 1159527; calls by dose curve; note: nearly all actives have a fitted effect of over 35% in size; note: potency is the fitted concentration of half-maximal effect)
# Retinoic acid receptor RXR-alpha (Homo sapiens), sequence (P19793 whole entry, looked up): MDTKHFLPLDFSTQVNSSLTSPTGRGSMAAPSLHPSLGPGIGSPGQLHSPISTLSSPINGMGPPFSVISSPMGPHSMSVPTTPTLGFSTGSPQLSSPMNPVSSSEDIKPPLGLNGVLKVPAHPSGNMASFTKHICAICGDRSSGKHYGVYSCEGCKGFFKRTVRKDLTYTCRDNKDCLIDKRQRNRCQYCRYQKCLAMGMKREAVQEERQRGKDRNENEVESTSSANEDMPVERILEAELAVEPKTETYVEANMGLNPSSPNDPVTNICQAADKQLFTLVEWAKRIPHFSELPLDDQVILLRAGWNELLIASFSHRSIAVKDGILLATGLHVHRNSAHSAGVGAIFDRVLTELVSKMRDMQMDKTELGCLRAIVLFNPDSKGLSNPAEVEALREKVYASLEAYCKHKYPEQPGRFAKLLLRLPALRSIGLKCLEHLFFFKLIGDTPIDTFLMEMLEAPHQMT
# Outline: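 Agonist mode; 9-cis retinoic acid positive control. HEK 293T UAS-bla reporter cells, 2% charcoal-stripped FBS, 16 hr compound exposure at 37 C/5% CO2. LiveBLAzer B/G FRET substrate 2 hr RT; ex 405, em 460/530 nm.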
# [2] = qHTS assay to identify small molecule agonists of the RXR signaling pathway - cell viability counter screen (AID 1159529); note: series mostly up to about 77 µM; nearly all actives have a fitted effect of over 50% in size
# Outline: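 Luminescence from CellTiter-Glo (30 min, RT) measured viability in the same wells as the beta-lactamase reporter readout. Cells: GeneBLAzer RXR-alpha HEK 293T, 2% charcoal-stripped FBS. Compound exposure 16 hr, 37 C.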
# [3] = qHTS assay to identify small molecule antagonists of the retinoid acid receptor (RAR) signaling pathway - cell viability counter screen (AID 1159551); note: nearly all actives have a fitted effect of over 35% in size
# Outline: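 Cytotoxicity counter screen: ATP content quantified by CellTiter-Glo luminescence in C3RL4 cells treated 6 hr at 37 C with compound and retinol (1 uM final). Cells plated at 1,000/well and cultured overnight before dosing.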
# [4] = qHTS assay to identify small molecule antagonists of the retinoic acid receptor (RAR) signaling pathway (AID 1159552; note: nearly all actives have a fitted effect of over 50% in size)
# Outline: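 Luminescence from a RARE luciferase reporter in C3RL4 cells served as read-out. Cells received compounds together with 1 uM final retinol and incubated 6 hr at 37 C before detection reagent was added for 30 min at room temperature.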
# [5] = qHTS assay to identify small molecule agonists of the retinoic acid receptor (RAR) signaling pathway (AID 1159553)
# Outline: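 Luminescence was measured 30 min after luciferase reagent addition at room temperature. Before that, C3RL4 reporter cells (1,000 per well, plated overnight) were treated with compound for 6 hr at 37 C and 5% CO2.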
# [6] = qHTS assay to identify small molecule antagonists of the estrogen related receptor (ERR) signaling pathway from Tox21 library - cell viability counter screen (AID 1224834); note: nearly all actives have a fitted effect of over 30% in size
# Outline: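 CellTiter-Fluor fluorescence, read after 30 min at 37 C, measures viability of ERR cells. Cells plated at 2,000/well and incubated 6 h before pin-tool compound addition, then exposed 17.5 hours at 37 C.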
# [7] = target: Luciferin 4-monooxygenase (Photinus pyralis) (UniProt P08659); experiment: qHTS assay to identify small molecule inhibitors of firefly luciferase (AID 1224835); note: nearly all actives have a fitted effect of over 25% in size; note: potency is the fitted concentration of half-maximal effect; for activity change, negative = inhibition: series mostly up to about 120 µM
# Luciferin 4-monooxygenase (Photinus pyralis), sequence (P08659 whole entry, looked up): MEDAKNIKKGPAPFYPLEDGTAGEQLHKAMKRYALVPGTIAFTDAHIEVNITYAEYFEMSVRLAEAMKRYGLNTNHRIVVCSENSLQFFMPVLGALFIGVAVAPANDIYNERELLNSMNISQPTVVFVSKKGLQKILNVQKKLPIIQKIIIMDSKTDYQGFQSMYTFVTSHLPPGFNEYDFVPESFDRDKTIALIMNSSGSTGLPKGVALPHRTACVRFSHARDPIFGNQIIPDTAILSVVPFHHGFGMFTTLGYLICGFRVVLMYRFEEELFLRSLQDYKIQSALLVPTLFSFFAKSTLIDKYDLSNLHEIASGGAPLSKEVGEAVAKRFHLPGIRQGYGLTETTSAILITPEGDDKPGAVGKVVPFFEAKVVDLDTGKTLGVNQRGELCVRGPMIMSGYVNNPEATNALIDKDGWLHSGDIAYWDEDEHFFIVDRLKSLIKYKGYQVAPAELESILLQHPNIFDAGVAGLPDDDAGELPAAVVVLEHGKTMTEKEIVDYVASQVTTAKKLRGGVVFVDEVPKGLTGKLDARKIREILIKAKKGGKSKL
# Outline: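 Quantitative HTS format; KM concentrations of both substrates. Purified P. pyralis FLuc activity quantified from luminescence images.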
# [8] = qHTS assay to identify small molecule agonists of the constitutive androstane receptor (CAR) signaling pathway - cell viability counter screen (AID 1224836); note: series mostly up to about 92 µM; nearly all actives have a fitted effect of over 45% in size
# Outline: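 Viability read-out: CellTiter-Fluor fluorescence after 23 h compound exposure at 37 C/5% CO2 in double-stable HepG2-CYP2B6-hCAR cells, with PK11195 present at 0.75 uM final; compounds tested in 15-point titration.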
# [9] = qHTS assay to identify small molecule antagonists of the constitutive androstane receptor (CAR) signaling pathway - cell viability counter screen (AID 1224837); note: series mostly up to about 92 µM; nearly all actives have a fitted effect of over 45% in size
# Outline: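 Cytotoxicity counter-screen: CellTiter-Fluor fluorescence after 23 h compound exposure (15-point qHTS) in double-stable HepG2-CYP2B6-hCAR cells, with 50 nM CITCO added.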
# [10] = target: Nuclear receptor subfamily 1 group I member 3 (Homo sapiens) (UniProt Q14994); experiment: qHTS assay to identify small molecule antagonists of the constitutive androstane receptor (CAR) signaling pathway (AID 1224838);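 note: HepG2 cells stably expressing hCAR with CYP2B6 luciferase reporter stimulated by CITCO; nearly all actives have a fitted effect of over 40% in size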
# Nuclear receptor subfamily 1 group I member 3 (Homo sapiens), sequence (Q14994 whole entry, looked up): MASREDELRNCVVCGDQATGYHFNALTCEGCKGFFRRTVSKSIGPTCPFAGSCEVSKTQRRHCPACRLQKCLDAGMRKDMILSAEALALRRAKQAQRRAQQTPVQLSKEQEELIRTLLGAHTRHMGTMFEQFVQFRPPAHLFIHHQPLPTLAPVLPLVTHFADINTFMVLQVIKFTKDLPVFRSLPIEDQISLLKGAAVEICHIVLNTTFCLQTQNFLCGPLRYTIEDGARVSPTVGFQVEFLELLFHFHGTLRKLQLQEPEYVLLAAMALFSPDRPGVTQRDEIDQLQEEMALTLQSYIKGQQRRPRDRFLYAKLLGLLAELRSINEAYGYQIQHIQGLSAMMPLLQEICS
# Outline: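 Antagonism measured as luciferase signal (ONE-Glo, 30 min, room temperature) in CAR-stimulated cells: HepG2-CYP2B6-hCAR double-stable line exposed 24 hr at 37 C to compound in a 15-point series plus 50 nM CITCO.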
structure (smiles),measurement,setting,value
CCCCCCC1(C)CCC(=O)O1 (stereo unspecified),Potency,[1],inactive
same,outcome,[2],inactive
same,outcome,[3],inactive
same,outcome,[4],inactive
same,Potency,[5],inactive
same,outcome,[6],inactive
same,Potency,[7],inactive
same,outcome,[8],inactive
same,outcome,[9],inactive
same,Potency,[10],inactive
CC(C)NCC(O)c1ccc2ccccc2c1 (stereo unspecified),Potency,[1],inactive
same,outcome,[2],inactive
same,outcome,[3],inactive
same,outcome,[4],inactive
same,outcome,[6],inactive
same,Potency,[7],inactive
same,outcome,[8],inactive
same,outcome,[9],inactive
same,Potency,[10],inactive
CC(=O)O[C@@H]1CC2CCC1(C)C2(C)C (stereo partly specified),Potency,[1],inactive
same,outcome,[2],inactive
same,outcome,[3],inactive
same,outcome,[4],inactive
same,Potency,[5],inactive
same,outcome,[6],inactive
same,Potency,[7],inactive
same,outcome,[9],inactive
same,Potency,[10],inactive
C=C(C)C1CC=C(C)C(=O)C1 (stereo unspecified),Potency,[1],inactive
same,outcome,[2],inactive
same,outcome,[3],inactive
same,outcome,[6],inactive
same,Potency,[7],inactive
same,outcome,[9],inactive
CC(C)(C)NC[C@H](O)COc1cccc2c1CCCC2=O,Potency,[1],inactive
same,outcome,[2],inactive
same,outcome,[3],inactive
same,outcome,[4],inactive
same,Potency,[5],inactive
same,outcome,[6],inactive
same,Potency,[7],inactive
same,outcome,[9],inactive
same,Potency,[10],inactive
CC(C)c1ccc(C=O)cc1,Potency,[1],43.6 µM (active)
same,outcome,[2],inactive
same,outcome,[3],inactive
same,outcome,[4],inactive
same,Potency,[5],inactive
same,outcome,[6],inactive
same,Potency,[7],inactive
same,outcome,[9],inactive
same,Potency,[10],inactive
CC(=O)OC(C)=O,Potency,[1],inactive
same,outcome,[2],inactive
same,outcome,[3],inactive
same,outcome,[4],inactive
same,Potency,[5],inactive
same,outcome,[6],inactive
same,Potency,[7],inactive
same,outcome,[9],inactive
same,Potency,[10],inactive
c1ccc(B(c2ccccc2)c2ccccc2)cc1,Potency,[1],inactive
same,outcome,[2],inactive
same,outcome,[3],inactive
same,outcome,[4],inactive
same,outcome,[6],inactive
same,Potency,[7],31.7 µM (active)
same,outcome,[8],inactive
same,outcome,[9],inactive
CCCCOC(=O)[C@H](C)O,Potency,[1],inactive
same,outcome,[2],inactive
same,outcome,[3],inactive
same,outcome,[4],inactive
same,outcome,[6],inactive
same,Potency,[7],inactive
same,outcome,[8],inactive
same,outcome,[9],inactive
same,Potency,[10],inactive
CCCCOCCOC(=O)COc1ccc(Cl)cc1Cl,Potency,[1],inactive
same,outcome,[2],inactive
same,outcome,[3],inactive
same,outcome,[4],inactive
same,outcome,[6],inactive
same,Potency,[7],inactive
same,outcome,[8],inactive
same,outcome,[9],inactive
same,Potency,[10],inactive
C[Si]1(C)O[Si](C)(C)O[Si](C)(C)O[Si](C)(C)O[Si](C)(C)O1,Potency,[1],inactive
same,outcome,[2],inactive
same,outcome,[3],inactive
same,outcome,[4],inactive
same,outcome,[6],inactive
same,Potency,[7],inactive
same,outcome,[9],inactive
same,Potency,[10],inactive
CC(O)COC(C)(C)C (stereo unspecified),Potency,[1],inactive
same,outcome,[2],inactive
same,outcome,[3],inactive
same,outcome,[4],inactive
same,Potency,[5],inactive
same,outcome,[6],inactive
same,Potency,[7],inactive
same,outcome,[9],inactive
same,Potency,[10],inactive
COc1c2occc2c(OC)c2c(=O)cc(C)oc12,Potency,[1],inactive
same,outcome,[2],inactive
same,outcome,[3],inactive
same,outcome,[4],inactive
same,outcome,[6],inactive
same,Potency,[7],inactive
same,outcome,[9],inactive
O=S(=O)(O)c1ccc2c(N=Nc3ccc(S(=O)(=O)O)c4ccccc34)c(O)c(S(=O)(=O)O)cc2c1,activation,[1],0.333% [at 6.98 µM]
same,"activity change, negative = cytotoxicity",[2],0.355% [at 6.97 µM]
same,"activity change, negative = cytotoxicity",[3],-2.67% [at 8.39 µM]
same,"activity, negative = inhibition",[4],111% [at 8.39 µM]
same,activation,[5],-2.37% [at 8.36 µM]
same,"viability change, negative = cytotoxic",[6],-6.16% [at 8.39 µM]
same,"activity change, negative = inhibition",[7],-3.96% [at 10.5 µM]
same,"activity change, negative = cytotoxicity",[9],-18.2% [at 8.39 µM]
same,"activity, negative = inhibition",[10],-7.08% [at 8.39 µM]
CCC(=O)CC,Potency,[1],inactive
same,outcome,[2],inactive
same,outcome,[3],inactive
same,outcome,[4],inactive
same,outcome,[6],inactive
same,Potency,[7],inactive
same,outcome,[8],inactive
same,outcome,[9],inactive
same,Potency,[10],inactive
O=C(O)[C@H](O)c1ccccc1,Potency,[1],inactive
same,outcome,[2],inactive
same,outcome,[3],inactive
same,outcome,[4],inactive
same,outcome,[6],inactive
same,Potency,[7],inactive
same,outcome,[8],inactive
same,outcome,[9],inactive
same,Potency,[10],inactive
CCCC(=O)OC/C=C(\C)CCC=C(C)C,Potency,[1],inactive
same,outcome,[2],inactive
same,outcome,[3],inactive
same,outcome,[4],inactive
same,outcome,[6],inactive
same,Potency,[7],inactive
same,outcome,[9],inactive
same,Potency,[10],inactive
O=C(O)CONC(=O)c1ccccc1,Potency,[1],inactive
same,outcome,[2],inactive
same,outcome,[3],inactive
same,outcome,[4],inactive
same,outcome,[6],inactive
same,Potency,[7],inactive
same,outcome,[8],inactive
same,outcome,[9],inactive
same,Potency,[10],inactive
Cc1ccccc1C(N)=O,Potency,[1],inactive
same,outcome,[2],inactive
same,outcome,[3],inactive
same,outcome,[4],inactive
same,outcome,[6],inactive
same,Potency,[7],inactive
same,outcome,[8],inactive
same,outcome,[9],inactive
same,Potency,[10],inactive
CCOc1cccc(N)c1,Potency,[1],inactive
same,outcome,[2],inactive
same,outcome,[3],inactive
same,outcome,[4],inactive
same,outcome,[6],inactive
same,Potency,[7],inactive
same,outcome,[8],inactive
same,outcome,[9],inactive
same,Potency,[10],inactive
O/N=C/C=N/O,Potency,[1],inactive
same,outcome,[2],inactive
same,outcome,[3],inactive
same,outcome,[4],inactive
same,outcome,[6],inactive
same,Potency,[7],inactive
same,outcome,[8],inactive
same,outcome,[9],inactive
same,Potency,[10],inactive
CO/N=C(/C(=O)N[C@@H]1C(=O)N2C(C(=O)[O-])=C(C[n+]3ccn4ncccc43)CS[C@H]12)c1nsc(N)n1,Potency,[1],inactive
same,outcome,[2],inactive
same,outcome,[3],inactive
same,outcome,[4],inactive
same,outcome,[6],inactive
same,Potency,[7],inactive
same,outcome,[8],inactive
same,outcome,[9],inactive
same,Potency,[10],inactive
CCCCCCCCCCCCCBr,Potency,[1],inactive
same,outcome,[2],inactive
same,outcome,[3],inactive
same,outcome,[4],inactive
same,Potency,[5],inactive
same,outcome,[6],inactive
same,Potency,[7],inactive
same,outcome,[9],inactive
same,Potency,[10],inactive
C/C(=C1\CCOC(=O)S1)N(C=O)Cc1cnc(C)nc1N,Potency,[1],inactive
same,outcome,[2],inactive
same,outcome,[3],inactive
same,outcome,[4],inactive
same,outcome,[6],inactive
same,Potency,[7],inactive
same,outcome,[9],inactive
same,Potency,[10],inactive
CCOC(=O)CC1(C)OCC(C)O1 (stereo unspecified),Potency,[1],inactive
same,outcome,[2],inactive
same,outcome,[3],inactive
same,outcome,[4],inactive
same,Potency,[5],inactive
same,outcome,[6],inactive
same,Potency,[7],inactive
same,outcome,[9],inactive
same,Potency,[10],inactive
CCCCOC(=O)C(C)O (stereo unspecified),Potency,[1],inactive
same,outcome,[2],inactive
same,outcome,[3],inactive
same,outcome,[4],inactive
same,Potency,[5],inactive
same,outcome,[6],inactive
same,Potency,[7],inactive
same,outcome,[9],inactive
same,Potency,[10],inactive
